High-throughput results deposited in PubChem BioAssay by several laboratories.
proKLK7 act – activates the human kallikrein-7 zymogen | P49862 | purified proKLK7, EDANS-DABCYL substrate fluorescence; 100% is mature enzyme control, 0% vehicle | activation, % at 7 µM | 0.9% of 370,000 active | AID 652039;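 active = activation above the mean of all tested compounds plus 3 SD, computed per campaign excluding outliers beyond control limits, cut at about 13% in these data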
ADAM17 inh – inhibitors of human ADAM17; P78536; recombinant ADAM17, EDANS/DABCYL FRET peptide cleavage; inhibition, % at 6.95 µM; 0.83% of 370,000 active; AID 720648;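 active = inhibition above the mean of compounds lying between control limits plus 3 SD, set per campaign, cut at about 8.5% in these data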
Target sequence (P78536 215-824 limits assumed): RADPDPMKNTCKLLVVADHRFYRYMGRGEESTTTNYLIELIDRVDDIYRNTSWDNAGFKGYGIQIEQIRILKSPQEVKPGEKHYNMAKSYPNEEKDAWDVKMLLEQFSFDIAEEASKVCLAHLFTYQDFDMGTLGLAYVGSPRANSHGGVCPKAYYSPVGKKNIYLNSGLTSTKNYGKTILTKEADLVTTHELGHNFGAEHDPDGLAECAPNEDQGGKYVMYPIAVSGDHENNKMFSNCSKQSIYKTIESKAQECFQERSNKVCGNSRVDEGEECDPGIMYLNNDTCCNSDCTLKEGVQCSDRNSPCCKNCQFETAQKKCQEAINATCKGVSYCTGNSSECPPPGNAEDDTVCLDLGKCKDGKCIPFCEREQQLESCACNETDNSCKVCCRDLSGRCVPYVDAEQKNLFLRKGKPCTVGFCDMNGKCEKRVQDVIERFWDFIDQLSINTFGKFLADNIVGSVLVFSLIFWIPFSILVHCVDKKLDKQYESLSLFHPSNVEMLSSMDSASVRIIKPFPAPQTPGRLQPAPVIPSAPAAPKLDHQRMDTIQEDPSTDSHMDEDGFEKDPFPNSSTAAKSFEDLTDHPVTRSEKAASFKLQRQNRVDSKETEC
rRNA inh HTS – inhibits bacterial ribosomal RNA function over humanized ribosomes; 1.6% of 350,000 active; AID 720706; E. coli WT GFP vs humanized-ribosome RFP mutants, fluorescence, 24 h; stronger effect = lower value; DMSO median 0, no signal -100; GFP signal change (wild-type ribosome), % (test concentration not listed);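 active = significant combined selectivity score with lowered wild-type GFP, culture density cut under 30%, mutant RFP and density less affected; inactive = any of these conditions unmet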
FGF22 binding – shifts melting point of recombinant human FGF22; Q9HCT0; recombinant FGF22 thermal shift, SYPRO orange fluorescence; percent of sucrose octasulfate shift, DMSO zero; activity (Tm shift, normalised), % at 9.99 µM; 1.5% of 340,000 active; AID 651658;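 active = mean Tm shift, scaled 0 neutral to 100 positive control, at about 1.3% or above, every replicate too, limit read from the data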
ADAM10 inh – inhibits human ADAM10 | O14672 | recombinant ADAM10, EDANS/DABCYL FRET peptide cleavage, 3 h | inhibition, % at 7 µM | 0.62% of 370,000 active | AID 720582;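 active = inhibition above a per-campaign cutoff equal to the mean of compounds falling between control-based bounds plus 3 SD, cut at about 20% in these data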
ADAM10 counter – ADAM10 inhibition, counter-screen for ADAM17 exosite hits; shares compounds with ADAM17 inh; recombinant ADAM10, EDANS/DABCYL FRET peptide cleavage, 3 h; inhibition, % at 6.95 µM; 47% of 2,900 active; AID 743256;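 active = mean inhibition over the triplicate runs exceeds the activity threshold set in the earlier primary screen, cut at about 20% in these data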
ADAM17 confirm – confirmation of inhibitors of human ADAM17; shares compounds with ADAM17 inh; inhibition, % at 6.95 µM; recombinant ADAM17, EDANS/DABCYL QFRET peptide cleavage; 65% of 2,900 active; AID 743257;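 active = mean inhibition across replicates above the hit cutoff set in the primary screen, cut at about 8.5% in these data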
A number is an active result. An excerpt weighted towards active compounds, which were near 3.8% of everything screened.

`Cc1nc(SCC(=O)c2cc3ccccc3oc2=O)c(C#N)c(C)c1C(=O)Nc1ccccc1` gave proKLK7 act inactive, ADAM17 inh inactive and ADAM10 inh inactive.
Screening COc1cccc(-c2nnc(SCC(=O)Nc3ccc(Oc4ccccc4)cc3)n2Cc2ccco2)c1 returned proKLK7 act inactive, ADAM17 inh 9.1, ADAM10 inh inactive, ADAM10 counter 27 and ADAM17 confirm 16.
For Cc1onc(-c2ccc(Cl)cc2)c1-c1ccn(S(=O)(=O)c2ccccc2)n1 the results were proKLK7 act inactive, ADAM17 inh 13.7, ADAM10 inh inactive, ADAM10 counter inactive and ADAM17 confirm 10.3.
For CNC(=O)C[C@@H]1CC[C@@H]2[C@H](COC[C@@H](O)CN2C(=O)Nc2ccc3c(c2)OCO3)O1 the results were rRNA inh HTS inactive and FGF22 binding inactive.
COc1cccc(-c2nnc(SCC(=O)Nc3cccc4ccccc34)n2Cc2ccco2)c1 was read as proKLK7 act inactive, ADAM17 inh inactive and ADAM10 inh inactive.
Screening CN(C)S(=O)(=O)c1ccc(C(=O)OCc2ccc(C#N)cc2)cc1 returned proKLK7 act inactive, ADAM17 inh inactive and ADAM10 inh inactive.
Cc1ccccc1NC(=O)c1[nH]cnc1C(=O)NN was read as proKLK7 act inactive, ADAM17 inh 13.0, rRNA inh HTS inactive, FGF22 binding inactive, ADAM10 inh inactive, ADAM10 counter inactive and ADAM17 confirm inactive.
Screening CCOC(=O)[C@]12CCCCC/C=C\1N(CCc1ccc(Cl)cc1)C(=O)[C@H]2CC(=O)NCc1ccc(C)o1 returned proKLK7 act inactive, ADAM17 inh 9.4, ADAM10 inh inactive, ADAM10 counter inactive and ADAM17 confirm inactive.
Screening Cc1ccc(S(=O)(=O)N2CCCCC2)cc1NC(=O)c1ccc2c(c1)OCO2 returned proKLK7 act inactive, ADAM17 inh inactive, rRNA inh HTS inactive, FGF22 binding inactive and ADAM10 inh inactive.
`Cc1cc(C(=O)Nc2cccc(C)c2C)n(-c2ccccc2)n1` gave proKLK7 act inactive, ADAM17 inh inactive, rRNA inh HTS inactive, FGF22 binding inactive and ADAM10 inh inactive.
`CCC(C(=O)Nc1cccc(S(=O)(=O)N(C)c2ccccc2)c1)c1ccccc1` (centres undefined) gave proKLK7 act inactive, ADAM17 inh 9.3, rRNA inh HTS inactive, FGF22 binding inactive, ADAM10 inh inactive, ADAM10 counter inactive and ADAM17 confirm 8.7.
Screening CCOc1ccc(NS(=O)(=O)c2ccc(NC(=S)NC(=O)C(C)C)cc2)cc1 returned proKLK7 act inactive, ADAM17 inh inactive and ADAM10 inh inactive.
Screening CCOC(=O)c1ccc(NS(=O)(=O)c2cnc[nH]2)cc1 returned proKLK7 act inactive, ADAM17 inh 9.3, ADAM10 inh inactive, ADAM10 counter inactive and ADAM17 confirm inactive.
For C[C@H]1CCCCO[C@H](CN(C)S(=O)(=O)c2ccc(F)cc2)[C@@H](C)CN([C@@H](C)CO)C(=O)c2cc(NC(=O)Cc3ccccc3)ccc2O1 the results were rRNA inh HTS inactive and FGF22 binding inactive.
For OC(COc1ccc(OCc2ccccc2)cc1)CN1CCOCC1 (centres undefined) the results were proKLK7 act inactive, ADAM17 inh 10, rRNA inh HTS inactive, ADAM10 inh inactive, ADAM10 counter inactive and ADAM17 confirm inactive.
For COc1ccc([Si](C)(C)[C@@H]2[C@@H](CCO)O[C@]3(C(=O)N4c5c(cc(OC)cc53)C(C)=CC4(C)C)[C@H]2C)cc1 the results were FGF22 binding inactive.
Screening C[C@@]12C(=O)Nc3ccccc3C(=O)N1[C@H]1c3cc(Br)ccc3OC[C@@H]1[C@@H]2c1ccccc1 returned proKLK7 act inactive, ADAM17 inh 8.6, rRNA inh HTS inactive, FGF22 binding inactive, ADAM10 inh inactive, ADAM10 counter 19.9 and ADAM17 confirm 11.2.
Screening Cc1cccnc1NC(=O)c1ccc(Br)o1 returned proKLK7 act inactive, ADAM17 inh 8.6, rRNA inh HTS inactive, FGF22 binding inactive, ADAM10 inh inactive, ADAM10 counter inactive and ADAM17 confirm inactive.
`CCO[C@H]1OC(C(=O)Nc2ccccc2)=C[C@@H](c2csc3ccccc23)[C@@H]1CCCO` gave proKLK7 act inactive, ADAM17 inh 10.1, rRNA inh HTS inactive, FGF22 binding inactive, ADAM10 inh inactive, ADAM10 counter inactive and ADAM17 confirm 11.9.
`CC(=O)N1[C@H](CO)[C@H](c2ccccc2)C12CN(C(=O)c1ccccc1)C2` gave rRNA inh HTS inactive.
`CNC[C@@H]1Oc2ccc(N)cc2C(=O)N(C)C[C@H]1C` gave rRNA inh HTS inactive.
Cc1ccc2ccccc2c1C(O)c1ncc(-c2cccc(C(F)(F)F)c2)[nH]1 (centres undefined) was read as proKLK7 act inactive, ADAM17 inh 12.2, rRNA inh HTS inactive, FGF22 binding inactive, ADAM10 inh inactive, ADAM10 counter 26.2 and ADAM17 confirm 14.5.
For Cc1ccc(S(=O)(=O)CNC(=S)c2ccc3ccccc3c2)cc1 the results were proKLK7 act inactive, ADAM17 inh 9.5, rRNA inh HTS -24, FGF22 binding inactive, ADAM10 inh inactive, ADAM10 counter 65 and ADAM17 confirm 37.
`O=C(C[C@H]1C=C[C@H](NC(=O)C2CCOCC2)[C@H](CO)O1)Nc1ccccc1` gave rRNA inh HTS inactive.
O=C(Nc1ccc(F)cc1)N[C@@H]1CC[C@H](CCNS(=O)(=O)c2ccccc2F)O[C@H]1CO was read as rRNA inh HTS inactive and FGF22 binding inactive.
Screening Cc1nc(C)c(C(=O)Nc2ccccc2)s1 returned proKLK7 act inactive, ADAM17 inh inactive and ADAM10 inh inactive.
Screening COc1ccc(-c2c(C)oc3c(CN4CCCCC4C)c(O)ccc3c2=O)cc1OC (centres undefined) returned proKLK7 act inactive, ADAM17 inh inactive, rRNA inh HTS inactive, FGF22 binding inactive and ADAM10 inh inactive.
`O=C(Nc1cccc(S(=O)(=O)Nc2ccccc2Cl)c1)c1ccc(N2CCCC2)c([N+](=O)[O-])c1` gave proKLK7 act inactive, ADAM17 inh 11, ADAM10 inh inactive, ADAM10 counter 41 and ADAM17 confirm 24.
For CCCCC[C@@H](C)N1C[C@@H](COCc2ccccc2)Oc2cc(N3CCC[C@H]3CO)ccc2S1(=O)=O the results were proKLK7 act inactive, ADAM17 inh 9.9, rRNA inh HTS inactive, FGF22 binding inactive, ADAM10 inh inactive, ADAM10 counter 23 and ADAM17 confirm 15.
